Assay outcomes (PubChem)
IL-2 act: activators of IL-2 | IL-2 activation reporter assay, cell-based qHTS; stimulated with anti-CD3/CD4/CD28 beads; in transgenic mouse T cells | activation, % (series mostly up to about 46 µM) | 360,000 tested, 0.065% active | AID 652025; in the data active = activation above about 50%; inconclusive = mostly about 30% to 49%
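Unstimulated transgenic mouse T cells, 750 per well, received compound and, after 60 minutes, anti-CD3/anti-CD4 bead plus anti-CD28 stimulation. EGFP and DsRed were quantified after 18 hours.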
RGS12 GoLoco inh: RGS12 GoLoco-Gai1 interaction inhibition; P63096; Gai1:RGS12 GoLoco peptide FP, rhodamine, 10 min; Potency, µM (top dose mostly 61.6 µM), most hits filed as inhibitors; 230,000 tested, 0.44% active; AID 880; active = well fitted inhibition curve with a large enough effect, not every such curve was filed as active; inactive = no such curve, though single readings can be large or run the other way; note: nearly all actives have a fitted effect of over 30% in size
Target sequence (P63096 whole entry, looked up): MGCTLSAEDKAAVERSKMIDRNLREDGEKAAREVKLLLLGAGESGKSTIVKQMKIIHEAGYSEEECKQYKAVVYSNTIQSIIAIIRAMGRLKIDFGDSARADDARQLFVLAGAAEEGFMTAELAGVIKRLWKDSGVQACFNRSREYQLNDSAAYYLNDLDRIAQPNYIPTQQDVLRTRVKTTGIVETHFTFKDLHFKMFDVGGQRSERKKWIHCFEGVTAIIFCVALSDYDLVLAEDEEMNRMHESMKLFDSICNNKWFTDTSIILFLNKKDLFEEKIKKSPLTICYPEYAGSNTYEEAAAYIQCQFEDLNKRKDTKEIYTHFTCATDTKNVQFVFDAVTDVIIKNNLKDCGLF
KAT2A inh: GCN5L2 (KAT2A) acetyltransferase inhibition; Q92830; 390,000 tested, 0.21% active; GCN5L2 HAT assay, ThioGlo1 CoA-SH fluorescence; Potency, µM (doses to about 58.9 µM), most hits filed as inhibitors
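GCN5L2 (20nM final) in 50mM HEPES, 0.1mM EDTA pH 7.5, 0.01% Tween-20 was preincubated 15 min at room temperature with compound, then given ThioGlo1 (50uM), H3(1-25) peptide (75uM) and acetyl-CoA (70uM); CoA-thiol fluorescence (Ex340/Em540) was read at 0 and 20 min.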
PKM2 activator: activators of human pyruvate kinase M2. P14618. purified PKM2, Kinase-Glo ATP luminescence, activation; response scale: 0% is enzyme alone, no compound. Potency, µM (titrated, usually from 57.5 µM), actives largely listed as activators. 260,000 tested, 0.34% active. AID 1631; note: nearly all actives have a fitted effect of over 55% in size
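Purified hPK-M2 (>95%) run at intermediate activity with 0.1 mM ADP and 0.5 mM PEP in 50 mM imidazole pH 7.2, KCl, MgCl2; 1 h room temperature. ATP formed read by Kinase-Glo luminescence; normalized to uninhibited and no-enzyme controls.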
Vif-A3G inh: Vif-A3G binding inhibition | Q9HC16 | HeLa A3G-eYFP + Vif (tagged APOBEC3G with the HIV-1 protein that degrades it), YFP fluorescence, overnight | Potency, µM (series often up to 46.1 µM), most hits filed as inhibitors | 410,000 tested, 0.076% active | AID 602310; note: nearly all actives have a fitted effect of over 60% in size
Target sequence (Q9HC16 whole entry, looked up): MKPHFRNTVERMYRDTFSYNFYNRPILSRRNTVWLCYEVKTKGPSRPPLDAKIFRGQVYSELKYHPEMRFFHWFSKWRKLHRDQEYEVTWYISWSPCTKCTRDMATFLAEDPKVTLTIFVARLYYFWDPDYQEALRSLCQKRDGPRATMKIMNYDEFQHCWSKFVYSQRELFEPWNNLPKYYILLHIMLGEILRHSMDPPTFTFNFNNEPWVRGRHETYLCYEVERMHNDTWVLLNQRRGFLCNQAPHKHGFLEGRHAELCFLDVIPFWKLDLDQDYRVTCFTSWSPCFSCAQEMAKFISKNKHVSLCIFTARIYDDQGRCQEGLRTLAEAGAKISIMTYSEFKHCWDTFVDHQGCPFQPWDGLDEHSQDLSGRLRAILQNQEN
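Read-out is eYFP fluorescence (Ex 488/Em 500-530) from Vif-expressing HeLa A3G-eYFP cells; more signal means A3G escaped Vif-mediated degradation. Cells plated overnight, compound pinned in, incubated overnight at 37 deg C.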
Vif-A3F inh: inhibitors of Vif-A3F interaction | HeLa A3F-eYFP + Vif (tagged APOBEC3F with the HIV-1 protein that degrades it), YFP fluorescence increase | Potency, µM (titrated, usually from 46.1 µM) | 390,000 tested, 0.2% active; note: nearly all actives have a fitted effect of over 65% in size
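Fluorescence increase (Ex 488/Em 500-530) after overnight compound treatment at 37 deg C flags inhibition of Vif-driven A3F-eYFP loss in stable HeLa A3F-eYFP/Vif cells seeded overnight beforehand.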
Numbers stand for hits; 0 = inactive; ? = inconclusive; - = no result given. Sampled rows, rich in hits. Any-hit rate of the full collection: about 0.77%. Unless noted, calls come from the whole dose curve; as a rule, active = well fitted curve in the direction sought with a large enough effect; inconclusive = small, poorly fitted or top-dose-only effect, or another doubt; inactive = no such curve, though single readings can be large; an effect the other way counts as inactive or inconclusive.

SMILES | IL-2 act | RGS12 GoLoco inh | KAT2A inh | PKM2 activator | Vif-A3G inh | Vif-A3F inh
CCOC(=O)c1c(-c2ccc(C)o2)csc1NC(=S)NC(=O)c1ccccc1Br | 0 | 0 | 0 | 3.16µM | 0 | 0
CCOC(=O)c1ccc2c(c1)nc(COc1ccc(OC)cc1)n2CC | 0 | 0 | 0 | 0 | 0 | 0
CCOC(=O)c1c(-c2ccc(C)o2)csc1NC(=O)CSc1nnc(C)s1 | 0 | 0 | 0 | 12.6µM | 0 | 0
Cc1ccc2[nH]c(O)c(N=Nc3ccccc3[N+](=O)[O-])c2c1 | 0 | - | - | - | 0 | 0
Cc1ccc(NC(=O)c2ccc(NCC3CCCO3)c([N+](=O)[O-])c2)cc1Cl (centres undefined) | 0 | 0 | 0 | 0 | 0 | 11µM
CCCCN=Cc1c(C)[nH]n(-c2ccccc2)c1=S | 0 | 0 | ? | 0 | 0 | ?
O=C(c1ccc(Cl)cc1)C1CCN(C(=O)C2CC2)CC1 | 0 | 0 | 14.1µM | 0 | 0 | 0
CCOCCCNC(=O)C(NC(=O)c1ccc2c(c1)OCO2)c1ccc(OC)cc1 (centres undefined) | 0 | - | 0 | 0 | 0 | 0
CCCN1CCc2c(sc(NC(=O)c3ccc(S(=O)(=O)N(C)c4ccccc4)cc3)c2C(=O)NC)C1 | 0 | - | 0 | 0 | 22.4µM | ?
CCn1c(CSc2nccn2C)nc2cc(C(=O)O)ccc21 | 0 | 15.8µM | 0 | 0 | 0 | 0
O=C(COC(=O)c1cccnc1Cl)Nc1ccccc1OC(F)F | 0 | 0 | 0 | 0 | 0 | 10µM
CCOc1ccc(-c2cc(C(F)(F)F)c(C#N)c(SCC(=O)Nc3ccccc3)n2)cc1 | - | - | 0 | - | 13µM | ?
COc1ccc(CN2CCN(c3nc4ccccc4s3)CC2)cc1 | 0 | - | 0 | - | 0 | 0
CS(=O)(=O)N1CCN(c2ccc([N+](=O)[O-])c(NCc3cccnc3)c2)CC1 | 0 | 0 | 0 | 10µM | 0 | 0
CCN(CC)Cc1cc(O)c(CN(CC)CC)cc1O | 0 | 7.94µM | 0 | 0 | 0 | 0
COc1ccc(-n2c(O)c(/C=N/NS(=O)(=O)c3cc(C)ccc3C)c3ccccc3c2=O)cc1OC | ? | 0 | 0 | 0 | 0 | ?
Cc1ccccc1-c1ccc2ncnc(-n3ccnc3)c2c1 | - | 0 | 0 | - | - | -
Nc1c(C(=O)Nc2ccccc2)sc2nc(-c3cccnc3)ccc12 | - | 0 | 0 | 11µM | - | -
Nc1c(C(=O)Nc2nc3ccccc3s2)sc2nc(-c3cccs3)ccc12 | 0 | 0 | 0 | 0 | 11µM | 7.9µM
COc1ccc(/C=C2\CC/C(=C\c3ccc(OC)c(OC)c3)C2=O)cc1OC | 0 | 0 | 0 | 0 | 0 | 0
CC(C)(C)c1nn(-c2ccccc2)c2[nH]c(=O)c(CNc3ccc4c(c3)OCCO4)cc12 | 0 | 0 | 35.5µM | 0 | 0 | 0
CSCCC(=O)Nc1nc(-c2ccccn2)cs1 | 0 | 0 | 0 | 0 | 0 | 0
CCN(/N=C/c1cccs1)c1cc(=O)n(C)c(=O)[nH]1 | 0 | 0 | 0 | 22.4µM | 0 | 0
CCOC(=O)c1ccc(S(=O)(=O)N2CCN(C)CC2)cc1 | 0 | 0 | 3.55µM | 0 | 0 | 0
O=C(Nc1ccccn1)c1cccc(S(=O)(=O)N2CCCC2)c1 | 0 | - | 0 | 0 | 0 | 0
SMILES | IL-2 act | RGS12 GoLoco inh | KAT2A inh | PKM2 activator | Vif-A3G inh | Vif-A3F inh
Cc1ccc(NC(=O)Cn2c(=O)n(Cc3ccco3)c(=O)c3sc4ccccc4c32)c(C)c1 | - | - | 0 | - | 0 | 0
COc1ccc(S(=O)(=O)N2CCc3ccccc32)cc1C(=O)OCc1c(C)noc1C | 0 | 0 | 0 | 11.2µM | 0 | -
CC1=CC(C#N)(C#N)C(C#N)(C#N)C(c2ccccc2)N1 (centres undefined) | - | 31.6µM | 0 | 0 | - | -
CCOc1ccccc1NC(=O)CSc1nc(N)c(C#N)cc1C#N | 0 | 0 | 0 | 0 | 0 | ?
CC(S)C(=O)NCC(=O)O (centres undefined) | - | 10µM | 0 | - | - | -
O=C(Nc1cccc(Cl)c1)c1ccc(NCCCN2CCOCC2)c([N+](=O)[O-])c1 | 0 | 0 | 0 | 0 | 0 | 0
CCOc1cccc(NC(=O)c2sc3nc(-c4ccc(F)cc4)ccc3c2N)c1 | - | - | 35µM | - | 0 | 0
CCN(CC)c1ccc(C=NNc2ccc([N+](=O)[O-])cn2)cc1 | 0 | - | - | - | ? | 3.55µM
Cc1cn2c(=O)cc(COC(=O)c3ccc(NC(=O)c4ccc(F)cc4)cc3)nc2s1 | - | - | 0 | - | 0 | 0
O=C1C(=Cc2ccccc2[N+](=O)[O-])Cc2ccccc21 | 0 | - | - | - | ? | 13µM
NS(=O)(=O)c1ccccc1NC(=S)Nc1ccccc1S(N)(=O)=O | 0 | - | 0 | - | 0 | 0
COc1ccc(-n2nc3c(N4CCCC(C(=O)NCCc5ccccc5C)C4)nnc(C)c3c2C)cc1 (centres undefined) | - | - | 0 | - | ? | 22.4µM
C/C(=N/NC(N)=S)c1ccc(Br)s1 | 0 | 0 | 0 | 0 | 0 | 11µM
Cc1ccc2c(c1)/C(=N/O)CCS2 | 0 | 0 | 0 | 0 | 0 | 0
CC(C)C(OC(=O)c1cccs1)C(=O)NCc1ccccc1 (centres undefined) | 0 | 0 | 0 | 0 | 0 | 0
O=S(=O)(Nc1cc(Sc2ncn[nH]2)c(O)c2ccccc12)c1ccccc1 | 0 | 0 | 22.4µM | 0 | ? | 0
O=C(COC(=O)c1ccccn1)Nc1ccccc1OC(F)F | 0 | 0 | 0 | 0 | 0 | ?
O=C(NCc1ccc(F)cc1)c1cccc2c1C(=O)c1ccc(N3CCC(Cc4ccccc4)CC3)cc1S2(=O)=O | ? | - | 0 | - | ? | 25.1µM
CN(C)CCN(Cc1ccc(Cl)cc1)c1ccccn1 | 0 | 0 | 0 | 0 | 0 | 0
CN1CCC(OC(=O)c2cc3cc(Cl)cc(Cl)c3oc2=O)CC1 | 0 | - | 0 | 0 | 11.2µM | 0
Nc1ccc2cc3[nH]c4cc(N)ccc4c3nc2c1 | 424.3 | - | - | - | 0 | 0
CC(=O)N1c2ccc(S(=O)(=O)N3CCCC3C(=O)NCc3ccc(Cl)cc3)cc2CC1C (centres undefined) | 0 | - | 0 | 0 | 0 | 0
Cc1cc(O)c(Sc2ncn[nH]2)cc1NS(=O)(=O)c1ccc(Cl)cc1 | 0 | - | 0 | - | 0 | 0
O=C1NC(c2ccc(O)cc2)Nc2ccccc21 (centres undefined) | 0 | - | 0 | 0 | ? | 0
COc1ccc(/C=N/Nc2cc(C)nc(N)n2)cc1 | 0 | 0 | 0 | 0 | 0 | 0
Cc1ccc(Cn2c(CN3CCOCC3)nc3c2c(=O)[nH]c(=O)n3C)cc1 | 0 | 0 | 0 | 0 | 0 | 0
CCc1oc(C(=O)O)cc1CN(CC)CC | 0 | 0 | - | 0 | 0 | 0
CC1(C)CC(=Cc2ccccc2[N+](=O)[O-])C(=O)c2ccccc21 | 0 | - | - | - | 0 | 0
CC(C)OCC1CO1 (centres undefined) | 0 | 25.1µM | 0 | - | 0 | 0
COc1ccc(N(CC(=O)N2CCN(c3ccc(F)cc3)CC2)S(=O)(=O)c2c(C)n[nH]c2C)cc1 | 0 | 0 | 0 | 0 | 0 | 0
